Results taken from PubChem BioAssay AID589 (National Center for Advancing Translational Sciences (NCATS), 2007).
Hit rate of the full screen: of about 59,000 compounds, about 6,200 (11%) were called active. Roughly 9% stayed inconclusive and do not appear here. No stated cut-off is given here; in the data, active means max dye-equivalent concentration above about 10 nM; inconclusive means mostly about 1.1 nM to 9.6 nM; inactive means weaker than that. The entries come from a sample that favours actives as a whole. A structure can be active in one record and inactive in another.

Assay: qHTS Assay for Spectroscopic Profiling in 4-MU Spectral Region
Settings: compound autofluorescence, 340/450 nm, 4-MU equivalents; stronger effect = higher value
Text: NIH Molecular Libraries Screening Centers Network [MLSCN] NIH Chemical Genomics Center [NCGC] […] Occasionally, the artifactual effect may originate from the compounds own spectral or other biophysical properties which generally tend to track its assay concentration. Pre-screening/profiling the library with respect to the compounds spectral properties should help one exclude false positives early on. While the most informative fluorescent profiling data set is obtained by performing a full excitation and emission scan of each well by using a monochromator-based plate reader, such an approach is practical only on a very limited scale as scanning each well requires long time. An alternative approach, applied here, is to perform plate reader scans using selected excitation and emission wavelength pairs to generate a multidimensional relational database that correlates compound concentration and the respective relative fluorescence intensity at a given wavelength set. A standard curve of 4-methylumbelliferone (4-MU) present on each plate as six-point concentration series, was used to compute a normalized fluorescence response, termed dye-equivalent concentration, for each compound at each concentration.
NCGC Assay Protocol Summary: Buffer: 100 mM Tris buffer, pH 8.0 Dye standard plate: The wells in columns 1 through 4 of a Kalypsys polypropylene 1536-well compound plate were filled with standard solutions of fluorophore corresponding to the spectral region of interest. Solutions of 4-MU were placed in the following wells: A1, B1: 3 mM, A2, B2: 300 uM, A3, B3: 30 uM, A4, B4: zero (DMSO), C1, D1: 3 uM, C2, D2: 900 nM, C3, D3: 300 nM, C4, D4: zero (DMSO). Assay Steps: Six uL of buffer were dispensed to 1536-well Greiner black plates. Compounds and dye standards (23 nL) were transferred via Kalypsys PinTool. The plates were incubated for 15 min at room temperature, and then read on ViewLux (Perkin-Elmer) High-throughput CCD imager using 340 nm and 450 nm excitation and emission filter set. Keywords: NIH Roadmap, MLSCN, MLI, MLSMR, qHTS, NCGC, Fluorescent Profiling, 4MU, 4-MU

Structure (SMILES)	max dye-equivalent concentration	outcome
C=CCN1C(=O)C2(C(C(=O)OCC)=C(N)Oc3c2c(=O)oc2ccccc32)c2ccccc21 (stereo unspecified)	inactive	–
CC[C@@](O)(C(=O)O)c1cc2n(c(=O)c1CO)Cc1cc3ccccc3nc1-2	840 nM (active)	–
C[C@]12CC[C@H](O)C[C@@H]1CC[C@H]1[C@H]2CC[C@]2(C)C(=O)CC[C@@H]12	69 nM (active)	inactive
c1ccc(CN2CC[C@@]3(CCCNC3)C2)cc1	11 nM (active)	–
c1csc(CN2CC3(CCNCC3)C2)n1	inactive	–
NC(=O)c1ccc(OC[C@H](O)CN2CC=C(c3ccc(F)cc3)CC2)cc1	inactive	–
NCC[Se][Se]CCN	inactive	–
C/C(CCc1c[nH]c2ccccc12)=N\O	13 nM (active)	–
COc1cc(C[C@H](C)N)c(OC)cc1I	inactive	–
O=C(c1cc(-c2ccncc2)nc2ccccc12)N1CCC2(CC1)OCCO2	inactive	–
CCNC[C@H](O)c1cccc(O)c1	inactive	–
COC(=O)C(O)(c1ccc(NC(=O)c2ccco2)c(OC)c1)C(F)(F)F (stereo unspecified)	inactive	–
c1ccc(N2CC[C@@]3(CCCNC3)C2)nc1	inactive	–
CCN(CC)CCn1ncc2c(N)ncnc21	inactive	–
C[C@H]1CC[C@@]2(NC1)O[C@@H]1C[C@H]3[C@@H]4CC=C5C[C@@H](O)CC[C@]5(C)[C@@H]4CC[C@]3(C)[C@@H]1[C@@H]2C	inactive	–
CC(=O)NBr	inactive	–
C[C@H](Br)C(=O)N[C@H](CO)C(=O)O	inactive	–
CC(C)(O)/C=C\C(=O)[C@](C)(O)[C@H]1[C@H](O)C[C@]2(C)[C@@H]3CC=C4[C@@H](C=C(O)C(=O)C4(C)C)[C@]3(C)C(=O)C[C@@]12C	inactive	–
COc1ccc(C2NCc3ccc4c(c3-n3cccc32)OCO4)cc1OC (stereo unspecified)	inactive	–
O=C(Nc1cccc(F)c1)N1CC[C@@]2(CCCN(C(=O)Oc3ccccc3)C2)C1	inactive	–
CC1=CC(=O)C2=C(C)C[C@H](O)[C@@H]3[C@@H](OC(=O)[C@H]3C)[C@H]12	inactive	–
C[N+]1(C)C2CC(OC(=O)C(CO)c3ccccc3)CC1[C@@H]1O[C@H]21 (stereo partly specified)	inactive	–
CC(C)CCC1(CCN)C(=O)NC(=O)NC1=O	inactive	–
CN1[C@@H]2CC[C@H]1CC(OC(=O)c1cc(Cl)cc(Cl)c1)C2 (stereo partly specified)	inactive	–
CCN1c2nc3c(C)cccn3c(=O)c2CC2(C(=O)N(C)C(=O)N(C)C2=O)C1C (stereo unspecified)	29 nM (active)	–

Structure (SMILES)	max dye-equivalent concentration	outcome
NC[C@H](O)c1ccc(O)cc1	inactive	–
c1ccc2c(c1)[I+]c1ccccc1-2	inactive	–
Cc1cccc(-n2c(C)nc3cc(C(=O)N4CCC5(CC4)OCCO5)ccc32)c1	inactive	–
CS(=N)(=O)CC[C@H](N)P(=O)(O)O (stereo partly specified)	inactive	–
CN1CCN(C(=O)O[C@@H]2c3nccnc3C(=O)N2c2ccc(Cl)cn2)CC1	inactive	–
NCCc1c[nH]c2ccc(O)cc12	inactive	–
O=C1C2CCN(CC2)C1(CO)CO	inactive	–
C[C@]12CC[C@H](O)CC1=CC[C@@H]1[C@H]2CC[C@]2(C)C(=O)CC[C@H]12	inactive	–
CCN1C[C@@]2(COC)CC[C@H](OC)[C@]34[C@@H]1[C@]1(OCO[C@@]15C[C@@H](OC)C1C[C@H]3[C@H]5[C@@H]1OC)[C@H](O)[C@@H]24	inactive	–
C[C@@]12CC[C@H](O)C[C@@H]1CC[C@@H]1[C@@H]2CC[C@@]2(C)[C@@H](C3=CC(=O)OC3)[C@H](O)C[C@]12O	inactive	–
CCN1C[C@]2(C)CC[C@H](O)[C@@]34[C@@H]5CC6[C@@H](OC)C[C@@](O)([C@@H]5[C@@H]6O)[C@H](C[C@@H]23)[C@H]14	inactive	–
CC[C@]1(O)C(=O)OCc2c1cc1n(c2=O)Cc2cc3ccccc3nc2-1	2300 nM (active)	–
CC(C)(O)[C@H]1[C@H]2OC(=O)[C@@H]1[C@]1(O)C[C@H]3O[C@]34C(=O)O[C@H]2[C@]14C	inactive	–
CCOC(=O)c1c(N)n(Cc2ccccc2)c2nc3ccccc3nc12	1100 nM (active)	–
CCOC(=O)c1c(-c2ccccc2)oc2ccc(OC(=O)N(C)C)cc12	50 nM (active)	–
O=C(c1cc2nc(-c3ccccc3)cc(-c3ccccc3)n2n1)N1CCC2(CC1)OCCO2	64 nM (active)	–
CC(=O)O[C@H]1CC[C@@]2(C)[C@@H](CC[C@H]3[C@H]2CC(=O)[C@]2(C)[C@@H]3C[C@@H](N3CC3)[C@H]2C(C)=O)C1	inactive	–
C[C@@]12CC[C@H]3[C@@H](CC[C@]4(O)C[C@H](O)CC[C@@]34C=O)[C@]1(O)CC[C@@H]2C1=CC(=O)OC1	inactive	–
CSC1=NP(=S)(SC)N(C)c2nc3n(c21)CCC3 (stereo unspecified)	22 nM (active)	–
Cc1ccc(S(=O)(=O)O[C@H]2CN3CCC2CC3)cc1	inactive	–
NCCc1ccc(S(=O)(=O)F)cc1	inactive	–
N[C@H](C(=O)O)c1cc(=O)[nH]o1	inactive	–
O=C(O)C(=O)Cc1ccc2c(c1)OCO2	inactive	–
CC(=O)c1c(O)c(C)c(O)c(Cc2c(O)c3c(c(C(=O)/C=C\c4ccccc4)c2O)OC(C)(C)C=C3)c1O	inactive	–
c1csc(CN2CCCC3(CCNCC3)C2)n1	inactive	–
